Measurements: PubChem BioAssay (NCATS)
Inconclusive results are not listed. Entries that show only a call come without a potency. A number with no mark means an inactive call. The source made the active and inactive calls. Calls come from the whole dose curve; as a rule, active = well fitted curve in the direction sought with a large enough effect; inconclusive = small, poorly fitted or top-dose-only effect, or another doubt; inactive = no such curve, though single readings can be large; an effect the other way counts as inactive or inconclusive.

Tests used:
[1] = molecular target: Cellular tumor antigen p53 (Homo sapiens) (UniProt P04637); experiment: Primary qHTS for small molecule compounds that upregulate eGFP-tagged delta133p53alpha (in N-terminal) cells. (AID 2060322); conditions: NCI-H358 eGFP-delta133p53alpha fluorescence, 24 h; activation: active compounds read high; note: nearly all actives have a fitted effect of over 75% in size; note: potency is the fitted concentration of half-maximal effect;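 for activation: cells pre-induced with doxycycline then dosed without doxycycline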
Chain of Cellular tumor antigen p53 (Homo sapiens) (P04637 whole entry, looked up): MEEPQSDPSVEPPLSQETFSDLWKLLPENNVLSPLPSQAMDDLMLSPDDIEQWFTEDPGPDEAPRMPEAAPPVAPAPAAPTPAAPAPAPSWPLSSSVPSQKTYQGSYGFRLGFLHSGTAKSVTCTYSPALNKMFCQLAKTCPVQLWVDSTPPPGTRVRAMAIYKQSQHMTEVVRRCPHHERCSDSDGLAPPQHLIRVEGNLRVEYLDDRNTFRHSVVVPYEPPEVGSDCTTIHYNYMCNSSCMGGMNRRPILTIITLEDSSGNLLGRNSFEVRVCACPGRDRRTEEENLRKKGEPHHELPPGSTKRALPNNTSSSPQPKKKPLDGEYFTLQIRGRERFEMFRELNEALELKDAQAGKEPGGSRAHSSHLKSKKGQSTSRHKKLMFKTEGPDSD
Method in brief: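 NCI-H358 cells pre-induced 24 h with 10 ng/ml doxycycline for eGFP-delta133p53alpha, plated dox-free and exposed 24 h at 37C to titrated compounds. Fixed, Hoechst-stained; gated GFP peak intensity by laser scanning cytometry, normalized to DMSO (0%) and 57.5 uM 5-azacytidine (100%).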

[2] = molecular target: Aldehyde dehydrogenase, mitochondrial (Homo sapiens) (UniProt P05091); experiment: qHTS for Inhibitors of the Aldehyde Dehydrogenase Family (ALDH2) Primary screen (AID 2061308); conditions: ALDH2 enzyme inhibition qHTS, 1536-well; series mostly up to 56 µM; note: nearly all actives have a fitted effect of over 55% in size
[3] = molecular target: Retinaldehyde dehydrogenase 3 (Homo sapiens) (UniProt P47895); experiment: qHTS for Inhibitors of the Aldehyde Dehydrogenase Family (ALDH1A3) Primary screen (AID 2061315); conditions: ALDH inhibition qHTS; series mostly up to 56 µM

## COc1cc(CO)ccc1O[C@@H]1O[C@H](CO)[C@@H](O)[C@H](O)[C@H]1O
[1]
  activation: -7.14%
[2]
  Potency: inactive
[3]
  Potency: inactive

## CC(C)=CCC/C(C)=C/CO[C@@H]1O[C@H](CO[C@@H]2O[C@@H](CO)[C@H](O)[C@H]2O)[C@@H](O)[C@H](O)[C@H]1O
[1]
  activation: -29.5%
[2]
  Potency: inactive
[3]
  Potency: inactive

## CC1(C)CC[C@]2(C(=O)O)CC[C@]3(C)C(=CCC4[C@@]5(C)C[C@@H](O)[C@H](O)[C@@](C)(CO)C5[C@H](O)C[C@]43C)[C@@H]2C1 (stereo partly specified)
[1]
  activation: -19.8%
[2]
  Potency: inactive
[3]
  Potency: inactive

## COc1cc(O)cc2c1C(=O)OC(C)C2 (stereo unspecified)
[1]
  activation: -13%
[2]
  Potency: inactive
[3]
  Potency: inactive

## CCC(C)/C=C(C)/C=C/C1=CC2=C(Cl)C(=O)C(C)(OC(C)=O)C(=O)C2=CN1C(CCCN=C(N)N)C(=O)O (stereo unspecified)
[1]
  activation: 16%
[2]
  Potency: inactive
[3]
  Potency: inactive

## Cc1ccc(F)cc1C(=O)Nc1ccc(C(=O)N2Cc3cccn3Cc3ccccc32)c(Cl)c1
[1]
  activation: 1.67%
[2]
  Potency: inactive
[3]
  Potency: inactive

## OC[C@H]1O[C@@H](n2cnc3c(NCc4ccc(O)cc4)ncnc32)[C@H](O)[C@@H]1O
[1]
  activation: 13.7%
[2]
  Potency: inactive
[3]
  Potency: inactive

## CCNC(=O)[C@@H]1CCCN1C(=O)[C@H](CCCN=C(N)N)NC(=O)[C@H](CC(C)C)NC(=O)[C@@H](CC(C)C)NC(=O)[C@H](Cc1ccc(O)cc1)NC(=O)[C@H](CO)NC(=O)[C@H](Cc1c[nH]c2ccccc12)NC(=O)[C@H](Cc1cnc[nH]1)NC(=O)[C@@H]1CCC(=O)N1
[1]
  activation: 7%
[2]
  Potency: inactive
[3]
  Potency: inactive

## C=C1CCC2C(C(C)(C)O)CCC2(C)CC(O)C(=C)CCC1O (stereo unspecified)
[1]
  activation: -12.5%
[2]
  Potency: inactive
[3]
  Potency: inactive

## CC(C)C(NC(=O)c1ccc(O)cc1)C(=O)N1CCCC1C(=O)Nc1c(O)cccc1C(=O)O (stereo unspecified)
[1]
  activation: -0.763%
[2]
  Potency: inactive
[3]
  Potency: inactive

## COC(=O)C1(Cc2ccc(O)cc2)OC(=O)C(OC)=C1c1ccc(O)cc1 (stereo unspecified)
[1]
  activation: -7.63%
[2]
  Potency: inactive
[3]
  Potency: inactive

## CC1OC(OC2C(CO)OC(OCC3OC(OC(=O)C45CCC(C)(C)CC4C4=CCC6C7(C)CCC(OC8OC(C(=O)O)C(O)C(OC9OC(CO)C(O)C(O)C9O)C8O)C(C)(C)C7CCC6(C)C4(C)CC5)C(O)C(O)C3O)C(O)C2O)C(O)C(O)C1O (stereo unspecified)
[1]
  activation: 18.3%
[2]
  activity change, negative = inhibition: -0.0745% [at 11.2 µM]
[3]
  activity change, negative = inhibition: -5.8% [at 11.2 µM]

## C[C@@H]1O[C@@H](O[C@H]2[C@H](O)[C@@H](C(=O)O)O[C@@H](O[C@H]3CC[C@@]4(C)C(CC[C@]5(C)C4CC=C4C6CC(C)(C)CC[C@]6(C(=O)O)CC[C@]45C)C3(C)C)[C@@H]2O[C@@H]2OC[C@@H](O)[C@H](O)[C@H]2O)[C@H](O)[C@H](O)[C@H]1O (stereo partly specified)
[1]
  activation: 2.68%
[2]
  Potency: inactive
[3]
  Potency: inactive

## CN(C)C(=O)C(=O)c1cn(C)c2cc(Cl)c(C(=O)N3CCC(Cc4ccc(F)cc4)CC3)cc12
[1]
  activation: -10.7%
[2]
  Potency: inactive
[3]
  Potency: inactive

## COC(=O)C1=CO[C@@H](O[C@@H]2O[C@H](CO)[C@@H](O)[C@H](O)[C@H]2O)[C@@H]2[C@@H](C)[C@@H](OC(=O)/C=C/c3ccccc3)[C@@H](O)[C@H]12
[1]
  activation: -5.34%
[2]
  Potency: inactive
[3]
  Potency: inactive

## CCOc1ccc(-n2c(C(C)N(Cc3cccnc3)C(=O)Cc3ccc(F)c(C(F)(F)F)c3)nc3ncccc3c2=O)cc1 (stereo unspecified)
[1]
  Potency: 19 µM (active)
[2]
  Potency: inactive
[3]
  Potency: inactive

## CC1=C(C)C(=O)OC(C(C)(O)C2CCC3C4CC=C5CC(OC6OC(COC7OC(CO)C(O)C(O)C7O)C(O)C(O)C6O)CC(O)C5(C)C4CCC32C)C1 (stereo unspecified)
[1]
  activation: -6.87%
[2]
  Potency: inactive
[3]
  Potency: inactive

## COc1cc(C2c3cc(O)c(OC)cc3CC(CO)C2CO)ccc1O (stereo unspecified)
[1]
  activation: 8.93%
[2]
  Potency: inactive
[3]
  Potency: inactive

## CC1C=CC2CCCCC2C1CCC1CC(O)CC(=O)O1 (stereo unspecified)
[1]
  activation: -0.893%
[2]
  Potency: inactive
[3]
  Potency: inactive

## C=CC(C)(C)O[C@@H]1O[C@H](CO[C@@H]2OC[C@](O)(CO)[C@H]2O)[C@@H](O)[C@H](O)[C@H]1O
[1]
  activation: -18.3%
[2]
  Potency: inactive
[3]
  Potency: inactive

## C/C=C/[C@@H]1C=C[C@@H]2C[C@H](C)CC[C@H]2[C@]1(C)/C(O)=C1/C(=O)[C@@H](CO)N(C)C1=O
[1]
  activation: 6.87%
[2]
  Potency: inactive
[3]
  Potency: inactive

## CCC(C)C1NC(=O)C2C(C)CCN2C(=O)C(CC(O)CO)OC(=O)CCNC(=O)C(C)N(C)C(=O)C(C(C)C)N(C)C1=O (stereo unspecified)
[1]
  activation: -6.11%
[2]
  Potency: inactive
[3]
  Potency: inactive

## C1CCN2CC3C[C@@H](CN4CCCC[C@@H]34)[C@H]2C1
[1]
  activation: -23.2%
[2]
  Potency: inactive
[3]
  Potency: inactive

## COC1C2=C(COC2=O)C2(C)CCCC(C)(CO)C2C1OC(=O)c1ccccc1 (stereo unspecified)
[1]
  activation: -16%
[2]
  Potency: inactive
[3]
  Potency: inactive

## CC(=O)O[C@@H]1[C@@H](OC(=O)/C=C/c2ccccc2)[C@@H](OC(C)=O)[C@H](O[C@H]2[C@@H]3C=CO[C@@H](O[C@@H]4O[C@H](CO)[C@@H](O)[C@H](O)[C@H]4O)[C@@H]3[C@@]3(CO)O[C@@H]23)O[C@H]1C
[1]
  activation: -12.2%
[2]
  Potency: inactive
[3]
  Potency: inactive

## C=CC(=O)Nc1cc(-n2c(=O)ccc3cnc4ccc(-c5ccc(NS(C)(=O)=O)cc5)cc4c32)ccc1C
[1]
  Potency: 10.7 µM (active)
[2]
  Potency: inactive
[3]
  Potency: inactive

## CC(C)NCCCn1c(Sc2cc3c(cc2I)OCO3)nc2c(N)ncnc21
[1]
  activation: 10%
[2]
  Potency: inactive
[3]
  Potency: inactive

## C=CC(C)(O)CC/C=C(\C)C(=O)O[C@@H]1[C@@H](O)[C@H](OC(C)(C=C)CC/C=C(\C)C(=O)O[C@@H]2O[C@H](CO)[C@@H](O)[C@H](O)[C@H]2O)O[C@H](CO)[C@H]1OC(=O)/C(C)=C/CCC(C)(O)C=C (stereo partly specified)
[1]
  activation: -19.8%
[2]
  Potency: inactive
[3]
  Potency: inactive

## O=C(/C=C/c1ccc(O)cc1)OC[C@H]1O[C@H](O[C@@]2(CO)O[C@@H](CO)[C@H](O)[C@H]2O)[C@H](O)[C@@H](O)[C@@H]1O
[1]
  activation: 6.25%
[2]
  Potency: inactive
[3]
  Potency: inactive

## CC1=C(C)C(=O)OC(C(C)C2C(O)CC3C4C5OC5C5(O)CC(OC6OC(CO)C(OC7OC(C)C(O)C(O)C7O)C(O)C6O)CC(O)C5(C)C4CCC32C)C1 (stereo unspecified)
[1]
  activation: -6.87%
[2]
  Potency: inactive
[3]
  Potency: inactive

## O=C(NCCO)c1cccc(-c2cc(Nc3ccc(OC(F)(F)F)cc3)ncn2)c1
[1]
  activation: 1.79%
[2]
  Potency: inactive
[3]
  Potency: inactive

## C[C@@H]1C/C=C/C=C\C=C\C=C\[C@H](O[C@@H]2O[C@H](C)[C@@H](O)[C@H](N)[C@@H]2O)C[C@@H]2O[C@](O)(C[C@@H](O)C[C@H]3O[C@@H]3/C=C/C(=O)O1)C[C@H](O)[C@H]2C(=O)O
[1]
  activation: 13.7%
[2]
  Potency: inactive
[3]
  Potency: inactive

## CC(C)(C)c1ccc(S(=O)(=O)Nc2ccc(Cl)cc2C(=O)c2cc[n+]([O-])cc2)cc1
[1]
  activation: -16.3%
[2]
  Potency: inactive
[3]
  Potency: inactive

## CC(C)(O)C1CC=C(C(=O)OC[C@H]2O[C@@H](Oc3cc(C(=O)O)cc(O)c3O)[C@H](O)[C@@H](O)[C@@H]2O)CC1 (stereo partly specified)
[1]
  activation: -22.1%
[2]
  Potency: inactive
[3]
  Potency: inactive

## CC1CCC2(C(=O)OC3OC(CO)C(O)C(O)C3O)CCC3(C)C(=CCC4C5(C)CCC(O)C(C)(CO)C5CCC43C)C2C1(C)O (stereo unspecified)
[1]
  activation: -6.87%
[2]
  Potency: inactive
[3]
  Potency: inactive

## O=C(OC[C@H]1O[C@H](O[C@H]2CO[C@H](CO)[C@@H](O)[C@@H]2O)[C@H](O)[C@@H](O)[C@H]1O)c1ccccc1
[1]
  activation: -4.58%
[2]
  Potency: inactive
[3]
  Potency: inactive

## C=CC(C)(CC/C=C(\C)C(=O)OC[C@H]1O[C@@H](OC(C)(C=C)CC/C=C(\C)C(=O)O[C@H]2[C@H](O)[C@@H](O)[C@H](OC(C)(C=C)CC/C=C(\C)C(=O)O)O[C@@H]2CO)[C@H](O)[C@@H](O)[C@@H]1O)O[C@@H]1O[C@H](CO)[C@@H](O)[C@H](O)[C@H]1O (stereo partly specified)
[1]
  activation: -9.16%
[2]
  Potency: inactive
[3]
  Potency: inactive

## CCC(C)C(=O)O[C@@H]1[C@@H](O)[C@@H](O[C@H]2O[C@H](CO)[C@@H](O)[C@H](O)[C@H]2O)O[C@H](CO)[C@H]1O (stereo partly specified)
[1]
  activation: -2.29%
[2]
  Potency: inactive
[3]
  Potency: inactive

## C=C(C)C(O)COc1ccc(CC(=O)O)cc1 (stereo unspecified)
[1]
  activation: 8.93%
[2]
  Potency: inactive
[3]
  Potency: inactive

## CC1CCC2C(C)(C)C(O)CCC2(C)C12Cc1c(O)cc3c(c1O2)CN=C3N (stereo unspecified)
[1]
  activation: 12.5%
[2]
  Potency: inactive
[3]
  Potency: inactive

## C[C@H]1[C@H](C)CC[C@]2(C(=O)O)CC[C@]3(C(=O)O)C(=CCC4[C@@]5(C)CC[C@H](O[C@@H]6O[C@H](C)[C@@H](O)[C@H](O)[C@H]6O)C(C)(C)C5CC[C@]43C)[C@H]12 (stereo partly specified)
[1]
  activation: -5.36%
[2]
  Potency: inactive
[3]
  Potency: inactive

## CC1CCC2(C(=O)O)CCC3(C)C(=CCC4C5(C)C[C@@H](O)[C@@H](O)C(C)(CO)C5CCC43C)C2C1(C)O (stereo partly specified)
[1]
  activation: 11.6%
[2]
  Potency: inactive
[3]
  Potency: inactive

## CCc1cc(S(=O)(=O)O)c2cc(C(C)C)cccc1-2
[1]
  activation: 4.33%
[2]
  Potency: inactive
[3]
  Potency: inactive

## O=C(OC1C=C(CO)C2C(OC3OC(CO)C(O)C(O)C3O)OC=CC12)c1ccc(O)cc1 (stereo unspecified)
[1]
  activation: -16%
[2]
  Potency: inactive
[3]
  Potency: inactive

## CC(=O)/C=C/C1(O)C(C)=CC(=O)CC1(C)C (stereo unspecified)
[1]
  activation: 14.3%
[2]
  Potency: inactive
[3]
  Potency: inactive

## C=CC(C)(O)CC/C=C(/C)COC(=O)C(C)C1CCC(C)(C=C)O1 (stereo unspecified)
[1]
  activation: 5.36%
[2]
  Potency: inactive
[3]
  Potency: inactive

## C[C@@]12C[C@]3(O)O[C@H](O1)[C@]1(COC(=O)c4ccccc4)[C@H]3C[C@@]12O[C@@H]1O[C@H](CO)[C@@H](O)[C@H](O)[C@H]1O
[1]
  activation: 25%
[2]
  Potency: inactive
[3]
  Potency: inactive
